Reference: PubChem BioAssay AID1159580 (chemical genetic matrix, 2015)
Screen size: about 5,500 compounds; about 2,000 (36%) were called active. Inconclusive results (about 18%) are left out. Cut-off read from the data, not from the text of the source: active = normalized growth mostly below about 0.91 (no sharp cut-off); inconclusive = no clear call, values can overlap the other calls; inactive = mostly above about 0.92. The list shows a part of the results.

Experiment: chemical genetic growth profiling, strain panel (AID 1159580);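 note: tested at 20 µM; growth read once vehicle control cultures reached saturation at 30 °C; 1 = growth at the plate median or of vehicle wells; lower values mean less growth of the strain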
Conditions: growth OD

Measured: normalized growth

CC[C@@H](CO)NC(=O)[C@@H]1C=C2c3cccc4[nH]cc(c34)C[C@H]2N(C)C1
inactive: S. cerevisiae deletion strains, locus YKL009W, strain mrt4, active compounds read low 0.999 | S. cerevisiae deletion strains, locus YKL068W, active compounds read low 0.996 | S. cerevisiae deletion strains, locus YKL085W, strain MDH1 (second series), active compounds read low 1.02 | S. cerevisiae deletion strains, locus YKL085W, strain MDH1, active compounds read low 1.02 | S. cerevisiae deletion strains, locus YKL160W, strain elf1, active compounds read low 0.982 | S. cerevisiae deletion strains, locus YKL190W, strain CNB1, active compounds read low 0.997 | S. cerevisiae deletion strains, locus YKR001C, strain vps1, active compounds read low 0.947 | S. cerevisiae deletion strains, locus YKR026C, strain gcn3, active compounds read low 1 | S. cerevisiae deletion strains, locus YKR091W, strain srl3, active compounds read low 0.997 | S. cerevisiae deletion strains, locus YLL001W, strain dnm1, active compounds read low 0.982 | S. cerevisiae deletion strains, locus YLL026W, active compounds read low 0.986 | S. cerevisiae deletion strains, locus YLL041C, strain sdh2, active compounds read low 1 | S. cerevisiae deletion strains, locus YLR027C, strain aat2, active compounds read low 0.993 | S. cerevisiae deletion strains, locus YLR039C, strain RIC1, active compounds read low 1.04 | S. cerevisiae deletion strains, locus YLR058C, strain SHM2, active compounds read low 0.989 | S. cerevisiae deletion strains, locus YLR102C, strain apc9, active compounds read low 0.985 | S. cerevisiae deletion strains, locus YLR113W, strain HOG1, active compounds read low 1.03 | S. cerevisiae deletion strains, locus YLR221C, strain rsa3, active compounds read low 0.999 | S. cerevisiae deletion strains, locus YLR258W, strain gsy2, active compounds read low 1 | S. cerevisiae deletion strains, locus YLR262C, strain YPT6 (second series), active compounds read low 0.991 | S. cerevisiae deletion strains, locus YLR262C, strain YPT6, active compounds read low 1.06 | S. cerevisiae deletion strains, locus YLR268W, strain sec22, active compounds read low 0.985 | S. cerevisiae deletion strains, locus YLR320W, strain mms22, active compounds read low 0.98 | S. cerevisiae deletion strains, locus YLR330W, strain CHS5, active compounds read low 0.992 | S. cerevisiae deletion strains, locus YLR342W, strain FKS1 (second series), active compounds read low 0.983 | S. cerevisiae deletion strains, locus YLR342W, strain FKS1, active compounds read low 0.982 | S. cerevisiae deletion strains, locus YLR357W, strain rsc2, active compounds read low 0.978 | S. cerevisiae deletion strains, locus YLR370C, strain arc18, active compounds read low 1 | S. cerevisiae deletion strains, locus YLR371W, strain rom2, active compounds read low 0.986 | S. cerevisiae deletion strains, locus YLR384C, strain iki3, active compounds read low 0.997 | S. cerevisiae deletion strains, locus YLR418C, strain cdc73, active compounds read low 0.926 | S. cerevisiae deletion strains, locus YML016C, strain PPZ1, active compounds read low 0.978 | S. cerevisiae deletion strains, locus YML032C, strain rad52, active compounds read low 0.971 | S. cerevisiae deletion strains, locus YML120C, strain ndi1, active compounds read low 1.01 | S. cerevisiae deletion strains, locus YML124C, strain tub3, active compounds read low 0.987 | S. cerevisiae deletion strains, locus YMR058W, strain fet3, active compounds read low 0.99 | S. cerevisiae deletion strains, locus YMR078C, strain ctf18, active compounds read low 0.996 | S. cerevisiae deletion strains, locus YMR125W, strain sto1, active compounds read low 1.01 | S. cerevisiae deletion strains, locus YMR129W, active compounds read low 1 | S. cerevisiae deletion strains, locus YMR205C, strain PFK2, active compounds read low 0.993 | S. cerevisiae deletion strains, locus YMR223W, strain ubp8, active compounds read low 0.961 | S. cerevisiae deletion strains, locus YMR231W, strain pep5, active compounds read low 0.992 | S. cerevisiae deletion strains, locus YMR263W, strain SAP30, active compounds read low 1.01 | S. cerevisiae deletion strains, locus YMR307W, strain GAS1, active compounds read low 0.972 | S. cerevisiae deletion strains, locus YNL067W, strain RPL9B, active compounds read low 1.04 | S. cerevisiae deletion strains, locus YNL071W, strain lat1, active compounds read low 1 | S. cerevisiae deletion strains, locus YNL128W, strain TEP1, active compounds read low 1.01 | S. cerevisiae deletion strains, locus YNL153C, strain GIM3, active compounds read low 1.02 | S. cerevisiae deletion strains, locus YNL183C, strain NPR1, active compounds read low 0.978 | S. cerevisiae deletion strains, locus YNL209W, strain ssb2, active compounds read low 1 | S. cerevisiae deletion strains, locus YNL233W, strain BNI4, active compounds read low 0.983 | S. cerevisiae deletion strains, locus YNL248C, strain rpa49, active compounds read low 1 | S. cerevisiae deletion strains, locus YNL250W, strain rad50, active compounds read low 0.978 | S. cerevisiae deletion strains, locus YNL271C, strain bni1, active compounds read low 0.981 | S. cerevisiae deletion strains, locus YNL298W, strain CLA4, active compounds read low 0.999 | S. cerevisiae deletion strains, locus YNL307C, strain MCK1, active compounds read low 0.973 | S. cerevisiae deletion strains, locus YNL322C, strain KRE1 (second series), active compounds read low 0.993 | S. cerevisiae deletion strains, locus YNL322C, strain KRE1, active compounds read low 0.997 | S. cerevisiae deletion strains, locus YNR049C, strain mso1, active compounds read low 0.999 | S. cerevisiae deletion strains, locus YNR052C, strain pop2, active compounds read low 0.996 | S. cerevisiae deletion strains, locus YOL006C, strain TOP1, active compounds read low 1.03 | S. cerevisiae deletion strains, locus YOL012C, strain htz1 0.998 | S. cerevisiae deletion strains, locus YOL147C, strain pex11, active compounds read low 0.994 | S. cerevisiae deletion strains, locus YOR001W, strain rrp6, active compounds read low 0.992 | S. cerevisiae deletion strains, locus YOR061W, strain CKA2, active compounds read low 0.991 | S. cerevisiae deletion strains, locus YOR069W, strain VPS5, active compounds read low 0.986 | S. cerevisiae deletion strains, locus YOR070C, strain gyp1, active compounds read low 1 | S. cerevisiae deletion strains, locus YOR080W, strain dia2, active compounds read low 0.994 | S. cerevisiae deletion strains, locus YOR083W, strain WHI5, active compounds read low 0.963 | S. cerevisiae deletion strains, locus YOR106W, strain vam3, active compounds read low 0.993 | S. cerevisiae deletion strains, locus YOR136W, strain idh2, active compounds read low 0.986 | S. cerevisiae deletion strains, locus YOR144C, strain elg1, active compounds read low 0.984 | S. cerevisiae deletion strains, locus YOR184W, strain ser1, active compounds read low 0.966 | S. cerevisiae deletion strains, locus YOR231W, strain MKK1, active compounds read low 1.03 | S. cerevisiae deletion strains, locus YOR265W, strain rbl2, active compounds read low 1.01 | S. cerevisiae deletion strains, locus YOR270C, strain vph1, active compounds read low 1.03 | S. cerevisiae deletion strains, locus YOR290C, strain snf2, active compounds read low 1 | S. cerevisiae deletion strains, locus YOR316C, strain cot1, active compounds read low 0.987 | S. cerevisiae deletion strains, locus YPL051W, strain arl3, active compounds read low 0.992 | S. cerevisiae deletion strains, locus YPL055C, strain LGE1, active compounds read low 1.07 | S. cerevisiae deletion strains, locus YPL078C, strain atp4, active compounds read low 0.98 | S. cerevisiae deletion strains, locus YPL106C, strain sse1, active compounds read low 0.981 | S. cerevisiae deletion strains, locus YPL240C, strain hsp82, active compounds read low 0.995 | S. cerevisiae deletion strains, locus YPL241C, strain CIN2, active compounds read low 0.997 | S. cerevisiae deletion strains, locus YPL256C, strain CLN2, active compounds read low 1.1 | S. cerevisiae deletion strains, locus YPR119W, strain clb2, active compounds read low 0.989 | S. cerevisiae deletion strains, locus YPR141C, strain kar3, active compounds read low 0.992 | S. cerevisiae deletion strains, locus YPR163C, strain tif3, active compounds read low 0.987 | S. cerevisiae deletion strains, locus YPR167C, strain met16, active compounds read low 0.987 | S. cerevisiae deletion strains, strain wtn01, active compounds read low 0.975 | S. cerevisiae strains, strain wild type, active compounds read low 0.982
